sEH inh: blocks human soluble epoxide hydrolase activity; actives 0.34% (n = 91,000); recombinant human sEH enzymatic activity assay; AID 707; inhibition, % at 2 µM; in the data active = inhibition above about 80%
sEH act: increases human soluble epoxide hydrolase activity; purified human sEH enzymatic activity, activator screen; activation, % at 2 µM; actives 0.04% (n = 91,000); AID 717; in the data active = activation above about 37%
PLK1 PBD inh: inhibitors of human Plk1 polo box domain binding. actives 0.13% (n = 97,000). AID 693. Plk1 PBD phosphopeptide binding, fluorescence polarization. inhibition, %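 (tested at about 20 µM)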; in the data active = inhibition above about 34%, passing the limit was not always enough
PLK1 kinase inh: PLK1 (human) kinase inhibition. P53350. recombinant PLK1 kinase, TR-FRET peptide phosphorylation. inhibition, % at 10 µM. actives 0.53% (n = 97,000). AID 619;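 active = inhibition of 50% or more in the single-concentration screen; inactive = inhibition below 50%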
EphB4 ephrin blk: blocks human EphB4 binding to ephrin-B2; P54760; EphB4 LBD / TNYL-RAW-Alexa532 peptide, fluorescence polarization; inhibition, % at 7 µM; actives 0.15% (n = 97,000);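 active = inhibition above the screen-wide mean inhibition plus 3 SD, cut at about 15% in these data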
Target sequence (P54760 whole entry, looked up, the tested form may be a part): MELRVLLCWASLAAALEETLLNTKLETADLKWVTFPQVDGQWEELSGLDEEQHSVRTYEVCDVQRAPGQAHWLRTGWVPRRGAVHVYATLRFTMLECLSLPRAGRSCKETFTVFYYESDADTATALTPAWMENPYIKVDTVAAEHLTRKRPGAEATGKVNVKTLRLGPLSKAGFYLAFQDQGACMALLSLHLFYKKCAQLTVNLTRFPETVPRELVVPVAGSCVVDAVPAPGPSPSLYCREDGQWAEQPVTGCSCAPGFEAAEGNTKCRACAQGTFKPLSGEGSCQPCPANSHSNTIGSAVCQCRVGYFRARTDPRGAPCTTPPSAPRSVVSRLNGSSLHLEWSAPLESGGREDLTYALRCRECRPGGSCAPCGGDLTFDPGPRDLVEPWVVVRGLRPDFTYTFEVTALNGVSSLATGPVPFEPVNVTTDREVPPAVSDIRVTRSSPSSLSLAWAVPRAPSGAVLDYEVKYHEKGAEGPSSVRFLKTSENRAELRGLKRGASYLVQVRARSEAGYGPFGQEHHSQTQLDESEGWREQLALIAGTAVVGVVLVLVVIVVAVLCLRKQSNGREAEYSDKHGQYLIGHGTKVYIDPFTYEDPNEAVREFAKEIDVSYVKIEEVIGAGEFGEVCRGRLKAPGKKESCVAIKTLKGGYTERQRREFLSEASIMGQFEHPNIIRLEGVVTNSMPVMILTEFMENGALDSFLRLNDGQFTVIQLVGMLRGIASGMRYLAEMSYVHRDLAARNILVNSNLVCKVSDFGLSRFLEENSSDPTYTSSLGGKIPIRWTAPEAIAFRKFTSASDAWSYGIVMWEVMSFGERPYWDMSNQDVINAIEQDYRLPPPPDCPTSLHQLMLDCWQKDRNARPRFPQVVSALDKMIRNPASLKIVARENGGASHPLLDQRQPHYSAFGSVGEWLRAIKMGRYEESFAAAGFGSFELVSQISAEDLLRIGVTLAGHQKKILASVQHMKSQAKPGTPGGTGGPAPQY
PBD redox DR: generates H2O2 by redox cycling, flagging false Plk1 PBD hits. shares compounds with PLK1 PBD inh. redox cycling H2O2 generation, DTT, counter-screen. EC50, µM. 120 tested, under 10 active; call rule not given here
Of the large screens only hits and unclear results are named; the others gave an inactive call (follow-up assays come after a bar, where shown). Most compounds without a hit are left out; they make up all but 1% or so of the library.

CCc1nnc(NC(=O)CSc2nnc(-c3c[nH]c4ccccc34)n2C)s1	none
CC(C)Nc1nnc(SCC(=O)c2c(N)n(Cc3ccccc3)c(=O)n(C)c2=O)s1	PLK1 PBD inh 44.6 | PBD redox DR inactive
CCOC(=O)c1c2c(n(C)c1C)C(=O)C(=O)c1ccc(Br)cc1-2	PLK1 PBD inh 116.3 | PBD redox DR 0.614
CC(C)c1ccccc1NC(=O)c1cccc(NC(=O)c2ccccc2)c1	none
OCC(CO)(CO)N=Cc1cc(Br)ccc1O	PLK1 PBD inh 46.8 | PBD redox DR inactive
Cn1cc(SCC(=O)Nc2ccc3c(c2)OCCO3)c2ccccc21	PLK1 PBD inh 44.3 | PBD redox DR inactive
Nc1cc(-c2ccc(Br)cc2)nn1S(=O)(=O)c1cccc2nsnc12	PLK1 PBD inh 47.0 (no result: sEH inh, sEH act) | PBD redox DR inactive
O=C(CSc1nnc(CNc2ccc(F)cc2)o1)N1c2ccccc2Sc2ccccc21	none
Cc1occc1-c1nnc(SCC(=O)c2c(N)n(Cc3ccccc3)c(=O)n(C)c2=O)n1C	none
COc1ccccc1CNC(=O)C[n+]1ccccc1	none
CC(C)N(Cc1cc2ccccc2[nH]c1=O)C(=O)c1cccnc1	PLK1 PBD inh 35.1 (no result: sEH inh, sEH act) | PBD redox DR inactive
CCC(Sc1nc2n[nH]c(C)c2c(=N)n1-c1cccc(Cl)c1)C(=O)NCCOC (stereo unspecified)	PLK1 PBD inh 42.8 (no result: sEH inh, sEH act) | PBD redox DR inactive
COc1ccc2c(c1OC)C(=O)OC2CC(=O)O (stereo unspecified)	PLK1 PBD inh 40.1 | PBD redox DR inactive
Nc1cc(-c2ccc(Cl)cc2)nn1S(=O)(=O)c1cccc2nsnc12	none
CC(C)C(=O)N(Cc1cc2ccccc2[nH]c1=O)C(C)C	none
Oc1ccc(Br)cc1/C=N/N1CCN(Cc2ccccc2)CC1	none
COc1ccc(/C=N/NC(=O)CSc2nnc(CCCc3ccc(OC)c(C)c3)o2)cc1	none
CCn1ccc(C(=O)Nc2ccc(N(C)C(C)=O)cc2)n1	PLK1 PBD inh 51.8 | PBD redox DR inactive
Cc1nc(-c2ccc3c(c2)OCO3)cs1	none
NC(=S)Nc1ccc(Oc2ccc(NC(N)=S)cc2)cc1	none
O=C(COc1ccccc1)Nc1ccc(S(=O)(=O)N2CCOCC2)cc1	PLK1 PBD inh 40.3 | PBD redox DR inactive

Source: PubChem BioAssay (several laboratories)
